Our source for the PBM binding z-score values is the supplement of paper PMC6555819.

Holding throughout (assay): PBM binding z-score (relative to random genomic background probes); higher = stronger binding; sequences stand for … in GC…GCGATTGACAGCGTAGAATGAAGG
Assay [1] concerns FXR:RXRa (NR concentration 270 nM, RXRa partner concentration 90 nM). The gist of the method:
(§1)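 Regression normalization was applied to scanned fluorescence from custom Agilent 4×180K protein-binding microarrays. Before scanning, arrays were incubated 1 h with ligand-free nuclear receptor dimers, and binding was detected with antibodies against each partner (one per run). Binding z-scores use the random background probes as reference.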

The subject of assay [2] is LXRa:RXRa (NR concentration 270 nM, RXRa partner concentration 90 nM). The essentials:
as §1

In assay [3] the test system is LXRa homodimer (NR concentration 270 nM). The gist of the method: as §1
Assay [4] relates to LXRb:RXRa (NR concentration 270 nM, RXRa partner concentration 90 nM). The gist of the method: as §1
Assay [5] relates to LXRb homodimer (NR concentration 270 nM). The gist of the method: as §1
For assay [6], the system named is PPARa:RXRa (NR concentration 270 nM, RXRa partner concentration 90 nM). The essentials: as §1
The subject of assay [7] is PPARg:RXRa (NR concentration 180 nM, RXRa partner concentration 90 nM). The essentials:
as §1

In assay [8] the test system is PPARg:RXRa 270nM:90nM, anti-RXR (NR concentration 270 nM, RXRa partner concentration 90 nM). The gist of the method:
as §1

For assay [9], the system named is PPARg:RXRa 30nM:10nM, anti-RXR (NR concentration 30 nM, RXRa partner concentration 10 nM). The gist of the method:
as §1

Assay [10] has as its system PPARg:RXRa 90nM:30nM, anti-RXR (NR concentration 90 nM, RXRa partner concentration 30 nM). The gist of the method:
as §1

Assay [11] has as its system PPARg:RXRa DBDmut IVT, anti-RXR (DBD mutation: RXRa K156A/R161A, NR concentration 270 nM, RXRa partner concentration 90 nM). The essentials: as §1
The test system of assay [12] is PPARg:RXRa IVT, anti-PPARg (NR concentration 270 nM, RXRa partner concentration 90 nM). The essentials: as §1
Assay [13] concerns PPARg DBDmut:RXRa IVT, anti-PPARg (DBD mutation: PPARg1 K132A/R137A, NR concentration 270 nM, RXRa partner concentration 90 nM). The essentials: as §1
The subject of assay [14] is PPARg DBDmut IVT, anti-PPARg (DBD mutation: PPARg1 K132A/R137A, NR concentration 270 nM). The gist of the method:
as §1

Assay [15] concerns PPARg homodimer (NR concentration 180 nM). The gist of the method:
as §1

For assay [16], the system named is PXR:RXRa (NR concentration 270 nM, RXRa partner concentration 90 nM). The essentials:
as §1

The subject of assay [17] is PXR homodimer (NR concentration 270 nM). The gist of the method: as §1
For assay [18], the system named is RARa:RXR (NR concentration 270 nM, RXRa partner concentration 90 nM). The essentials:
as §1

In assay [19] the test system is RARa homodimer (NR concentration 270 nM). The essentials: as §1
For assay [20], the system named is RARb:RXRa (NR concentration 270 nM, RXRa partner concentration 90 nM). The gist of the method:
as §1

As to TTACCAAGGTGAGCTGAGGTCGTTGATCCAACTC, the PBM binding z-score is 2.68 in assay [1]; 1.31 in assay [2]; -0.429 in assay [3]; 0.771 in [4]; -0.932 in [5]; 1.75 in assay [6]. Besides, the PBM binding z-score was 0.0695 in [7]; 0.731 in assay [8]; -0.00962 in [9]; 0.482 in [10]; 1.28 in [11]; 2.17 in assay [12]. Further, the PBM binding z-score in assay [13] is -0.497; in [14], -0.723; in assay [15] it was -0.21; in assay [16], 4.78; in assay [17] it was 0.329; in [18], 1.72. For the same sequence, the PBM binding z-score in assay [19] was -1.01; in [20], 1.93.

As to CAAACTAGGTCACGAAAGGTCAGAGTCGAATGAC, the PBM binding z-score came to 6.76 in assay [1]; 7.61 in assay [2]; 5.28 in [3]; 6.37 in assay [4]; 1.23 in assay [5]; 5.96 in assay [6]. Further, the PBM binding z-score in assay [7] stood at 10.3; in [8], 7.74; in assay [9] it was 6.9; in assay [10], 8.34; in assay [11], 8.85; in assay [12] it was 9.13. Further, the PBM binding z-score in assay [13] was 3.21; in assay [14] it was 1.91; in [15], 7.35; in [16] it was 6.33; in [17], 1.71; in assay [18] it was 6.97. For the same sequence, the PBM binding z-score in assay [19] is 5.45; in assay [20] it was 5.39.

CCTCCGAGGACAACAGGAGGTCAGAGCTGCCAGA: the PBM binding z-score was 1.35 in [1]; 2.3 in assay [2]; 2.21 in [3]; 1.51 in assay [4]; -0.302 in assay [5]; 2.02 in [6]. Further, the PBM binding z-score in assay [7] is 0.575; in assay [8] it was 0.211; in assay [9], -0.642; in [10], -0.107; in assay [11], -0.0648; in [12], 0.335. For the same sequence, the PBM binding z-score in assay [13] was -1.15; in assay [14] it was -1.76; in assay [15], 1.29; in [16], 2.17; in assay [17], 0.291; in [18], 2.7. Also, the PBM binding z-score was -0.117 in assay [19] and 2.88 in assay [20].

Turning to CAAACTAGGTCACGAAAGGTAAAAGTCGAATGAC, the PBM binding z-score in [1] came out at 5.18; in assay [2] it was 4.51; in [3] it was 0.678; in assay [4] it was 3; in assay [5] it was 0.18; in assay [6], 5.71. In addition, the PBM binding z-score in assay [7] was 9.74; in assay [8], 7.96; in assay [9] it was 6.05; in assay [10], 7.49; in [11] it was 8.36; in assay [12] it was 9.37. The PBM binding z-score turned out to be 5.06 in [13]; 2.46 in assay [14]; 2.6 in assay [15]; 3.12 in assay [16]; 0.438 in [17]; 3.69 in assay [18]. Moreover, the PBM binding z-score in [19] is 1.43; in assay [20] it was 4.33.

On to TCTTGTAGATCAATAGAGGTAAAGAAAGTGCGCT, for which the PBM binding z-score in assay [1] was 0.355; in assay [2], 0.562; in assay [3], -0.497; in [4] it was 0.281; in [5] it was -0.231; in assay [6], 0.706. The PBM binding z-score in assay [7] was -0.0447; in assay [8], 1.14; in assay [9], 2.57; in [10], 1.62; in assay [11] it was 1.51; in assay [12], 0.822. Besides, the PBM binding z-score is 0.0443 in [13]; 0.312 in assay [14]; -0.815 in [15]; 0.573 in assay [16]; 0.0758 in [17]; 0.505 in assay [18]. Besides, the PBM binding z-score in [19] was -0.142; in [20], -0.0126.

For GGAACGAGGGCATTCGAATTGATAGCATGGCGAT, the PBM binding z-score in assay [1] was 0.807; in assay [2], 0.373; in [3], -0.335; in assay [4] it was 0.239; in assay [5], -0.211; in [6], 1.31. Besides, the PBM binding z-score in assay [7] worked out at 1.15; in assay [8], 1.14; in [9], 0.413; in assay [10] it was 0.651; in assay [11], 3.02; in assay [12], 2.16. The PBM binding z-score is -0.249 in assay [13]; -0.176 in [14]; -0.045 in assay [15]; 0.719 in assay [16]; 0.241 in assay [17]; 0.841 in assay [18]. In addition, the PBM binding z-score in assay [19] was -0.483; in assay [20], 1.9.

Consider CGAACTAGGTCAGAACAGGACAGGGAAGGATGAT, for which the PBM binding z-score is 1.5 in assay [1]; 1.01 in assay [2]; 0.0984 in assay [3]; 0.515 in [4]; -0.138 in assay [5]; 3.4 in assay [6]. Moreover, the PBM binding z-score in assay [7] stood at 5.45; in assay [8] it was 4.61; in assay [9], 1.99; in assay [10] it was 3.65; in [11], 7.1; in assay [12], 7.39. In addition, the PBM binding z-score was found to be 2 in assay [13]; 3.12 in assay [14]; 1.1 in assay [15]; 0.778 in [16]; 0.31 in assay [17]; 2.03 in [18]. In addition, the PBM binding z-score in assay [19] amounted to 0.307; in [20], 3.02.
